Holding throughout (set-up): species or system human, MV4-11 + K-562 + COLO205 + SK-N-BE2 + OVCAR-8
Assay [1] has as its system ADCK1. To be noted: read-out: apparent Kd; compound concentrations: 100 nM and 1000 nM (sheet 'Samples'), CATDS: 1.95230654661257E-2; n = 1.
Assay [2] has as its system AKT1. The following applies: read-out: apparent Kd; compound concentrations: 100 nM and 1000 nM (sheet 'Samples'), CATDS: 2.9179929134034902E-2; n = 1.
Assay [3] deals with AKT2. To be noted: read-out: apparent Kd; compound concentrations: 100 nM and 1000 nM (sheet 'Samples'), CATDS: 2.7091450445171202E-2; n = 1.
In assay [4] the test system is CDC42BPA. To be noted: read-out: apparent Kd; compound concentrations: 100 nM and 1000 nM (sheet 'Samples'), CATDS: 1.9780691565578001E-2; n = 1.
For assay [5], the system named is CDC42BPB. To be noted: read-out: apparent Kd; compound concentrations: 100 nM and 1000 nM (sheet 'Samples'), CATDS: 1.71408665149138E-2; n = 1.
In assay [6] the test system is CDK17. To be noted: read-out: apparent Kd; compound concentrations: 100 nM and 1000 nM (sheet 'Samples'), CATDS: 1.7217162863952602E-2; n = 1.
For assay [7], the system named is CIT. To be noted: read-out: apparent Kd; compound concentrations: 100 nM and 1000 nM (sheet 'Samples'), CATDS: 2.24347173261998E-2; n = 1.
Assay [8] deals with GSK3A. The following applies: read-out: apparent Kd; compound concentrations: 100 nM and 1000 nM (sheet 'Samples'), CATDS: 4.2719516683869502E-2; n = 1.
Assay [9] deals with GSK3B. The following applies: read-out: apparent Kd; compound concentrations: 100 nM and 1000 nM (sheet 'Samples'), CATDS: 3.83672032367414E-2; n = 1.
Assay [10] has as its system IKBKE. To be noted: read-out: apparent Kd; compound concentrations: 100 nM and 1000 nM (sheet 'Samples'), CATDS: 1.7325644717854999E-2; n = 1.
In assay [11] the test system is IRAK3. The following applies: read-out: apparent Kd; compound concentrations: 100 nM and 1000 nM (sheet 'Samples'), CATDS: 2.0418472541538401E-2; n = 1.
The test system of assay [12] is JAK2. To be noted: read-out: apparent Kd; compound concentrations: 100 nM and 1000 nM (sheet 'Samples'), CATDS: 0.192481748469752; n = 1.
The subject of assay [13] is LATS1. To be noted: read-out: apparent Kd; compound concentrations: 100 nM and 1000 nM (sheet 'Samples'), CATDS: 3.9734792534973799E-2; n = 1.
For assay [14], the system named is MARK2. To be noted: read-out: apparent Kd; compound concentrations: 100 nM and 1000 nM (sheet 'Samples'), CATDS: 2.5049968914142899E-2; n = 1.
The test system of assay [15] is MARK3. To be noted: read-out: apparent Kd; compound concentrations: 100 nM and 1000 nM (sheet 'Samples'), CATDS: 2.50648330516796E-2; n = 1.
Assay [16] has as its system MARK4. The following applies: read-out: apparent Kd; compound concentrations: 100 nM and 1000 nM (sheet 'Samples'), CATDS: 2.22913749693762E-2; n = 1.
Assay [17] relates to MTOR. To be noted: read-out: apparent Kd; compound concentrations: 100 nM and 1000 nM (sheet 'Samples'), CATDS: 2.8143895354302499E-2; n = 1.
Assay [18] concerns PAK4. To be noted: read-out: apparent Kd; compound concentrations: 100 nM and 1000 nM (sheet 'Samples'), CATDS: 7.9705302542388501E-2; n = 1.
Assay [19] has as its system PAK6. The following applies: read-out: apparent Kd; compound concentrations: 100 nM and 1000 nM (sheet 'Samples'), CATDS: 0.106835733020908; n = 1.
Assay [20] relates to PI4KB. To be noted: read-out: apparent Kd; compound concentrations: 100 nM and 1000 nM (sheet 'Samples'), CATDS: 2.3618528560732301E-2; n = 1.
In assay [21] the test system is PIK3CA. The following applies: read-out: apparent Kd; compound concentrations: 100 nM and 1000 nM (sheet 'Samples'), CATDS: 5.0539059632895601E-2; n = 1.
Assay [22] has as its system PIK3CD. To be noted: read-out: apparent Kd; compound concentrations: 100 nM and 1000 nM (sheet 'Samples'), CATDS: 6.1879573349501601E-2; n = 1.
Assay [23] concerns PIM2. To be noted: read-out: apparent Kd; compound concentrations: 100 nM and 1000 nM (sheet 'Samples'), CATDS: 1.8579492636517099E-2; n = 1.
Assay [24] concerns PKN1. To be noted: read-out: apparent Kd; compound concentrations: 100 nM and 1000 nM (sheet 'Samples'), CATDS: 3.3974214988559501E-2; n = 1.
The test system of assay [25] is PKN2. To be noted: read-out: apparent Kd; compound concentrations: 100 nM and 1000 nM (sheet 'Samples'), CATDS: 1.8056964738192099E-2; n = 1.
The subject of assay [26] is PKN3. To be noted: read-out: apparent Kd, n = 1.
Assay [27] concerns PRKACA. To be noted: read-out: apparent Kd; compound concentrations: 100 nM and 1000 nM (sheet 'Samples'), CATDS: 2.14323323603763E-2; n = 1.
Assay [28] relates to PRKACB. The following applies: read-out: apparent Kd; compound concentrations: 100 nM and 1000 nM (sheet 'Samples'), CATDS: 2.3381704422051099E-2; n = 1.
Assay [29] deals with PRKACG. To be noted: read-out: apparent Kd; compound concentrations: 100 nM and 1000 nM (sheet 'Samples'), CATDS: 2.46536070948064E-2; n = 1.
Assay [30] has as its system PRKAG1. The following applies: read-out: apparent Kd; compound concentrations: 100 nM and 1000 nM (sheet 'Samples'), CATDS: 2.0047926729344401E-2; n = 1.
For assay [31], the system named is PRKCD. To be noted: read-out: apparent Kd; compound concentrations: 100 nM and 1000 nM (sheet 'Samples'), CATDS: 1.7220600193925E-2; n = 1.
For assay [32], the system named is PRKG1. The following applies: read-out: apparent Kd; compound concentrations: 100 nM and 1000 nM (sheet 'Samples'), CATDS: 2.2056800835646401E-2; n = 1.
Assay [33] concerns PRKX;PRKY. To be noted: read-out: apparent Kd; compound concentrations: 100 nM and 1000 nM (sheet 'Samples'), CATDS: 5.5547171780811498E-2; n = 1.
Assay [34] concerns ROCK2. To be noted: read-out: apparent Kd; compound concentrations: 100 nM and 1000 nM (sheet 'Samples'), CATDS: 2.36815478984151E-2; n = 1.
Assay [35] relates to RPS6KA4. To be noted: read-out: apparent Kd; compound concentrations: 100 nM and 1000 nM (sheet 'Samples'), CATDS: 1.94570911667616E-2; n = 1.
Assay [36] concerns RPS6KA5. The following applies: read-out: apparent Kd; compound concentrations: 100 nM and 1000 nM (sheet 'Samples'), CATDS: 1.9053083137800499E-2; n = 1.
Assay [37] deals with RPS6KB1. To be noted: read-out: apparent Kd; compound concentrations: 100 nM and 1000 nM (sheet 'Samples'), CATDS: 1.8709076421106301E-2; n = 1.
For assay [38], the system named is STK16. The following applies: read-out: apparent Kd; compound concentrations: 100 nM and 1000 nM (sheet 'Samples'), CATDS: 1.87060817181595E-2; n = 1.
The test system of assay [39] is TAOK2. To be noted: read-out: apparent Kd; compound concentrations: 100 nM and 1000 nM (sheet 'Samples'), CATDS: 1.8592761990064401E-2; n = 1.
Assay [40] deals with TGFBR1. To be noted: read-out: apparent Kd, n = 1.
For assay [41], the system named is ACVR1B. To be noted: read-out: apparent Kd; compound concentrations:100 nM and 1000 nM (sheet 'Samples'); n = 1.
Assay [42] has as its system PRKD2. The following applies: read-out: apparent Kd; compound concentrations:100 nM and 1000 nM (sheet 'Samples'); n = 1.
Assay [43] relates to PRKD3. To be noted: read-out: apparent Kd; compound concentrations:100 nM and 1000 nM (sheet 'Samples'); n = 1.
Assay [44] concerns ACVR2B. To be noted: read-out: apparent Kd; compound concentrations: 100 nM and 1000 nM (sheet 'Samples'), CATDS: 0.10934684571165; n = 1.
Assay [45] has as its system DCTPP1. To be noted: read-out: apparent Kd; compound concentrations: 100 nM and 1000 nM (sheet 'Samples'), CATDS: 0.10861575043791701; n = 1.
Assay [46] concerns EGFR. The following applies: read-out: apparent Kd; compound concentrations: 100 nM and 1000 nM (sheet 'Samples'), CATDS: 0.49201381458362498; n = 1.
For assay [47], the system named is EPHA5. The following applies: read-out: apparent Kd; compound concentrations: 100 nM and 1000 nM (sheet 'Samples'), CATDS: 0.108805216819128; n = 1.
Assay [48] deals with EPHB4. The following applies: read-out: apparent Kd; compound concentrations: 100 nM and 1000 nM (sheet 'Samples'), CATDS: 0.19010178021007501; n = 1.
Assay [49] concerns PRKD1. The following applies: read-out: apparent Kd; compound concentrations: 100 nM and 1000 nM (sheet 'Samples'), CATDS: 0.12094331971113; n = 1.
In assay [50] the test system is RET. To be noted: read-out: apparent Kd; compound concentrations: 100 nM and 1000 nM (sheet 'Samples'), CATDS: 0.16960231572365; n = 1.
The mark [51] stands for this setting: compound concentrations:100 nM and 1000 nM (sheet 'Samples').

Read-outs that look alike come from different tables or passages of the source.

In the case of `CCn1c(-c2nonc2N)nc2c(C#CC(C)(C)O)ncc(OCC3CCNCC3)c21.O=C(O)C(F)(F)F` [GSK554170A], the potency estimated from few doses is 1500 nM in assay [1]; 520 nM in assay [2]; 616 nM in assay [3]; 1440 nM in assay [4]; 2430 nM in assay [5]; 2390 nM in assay [6]. In addition, the potency estimated from few doses in assay [7] is 993 nM; in [8] it was 240 nM; in assay [9], 295 nM; in assay [10], 2320 nM; in assay [11], 1310 nM; in assay [12] it was 25.1 nM. Further, the potency estimated from few doses in assay [13] is 275 nM; in [14] it was 744 nM; in assay [15], 743 nM; in [16], 1010 nM; in assay [17], 564 nM; in [18] it was 84.6 nM. In addition, the potency estimated from few doses in assay [19] is 55.1 nM; in assay [20] it was 865 nM; in assay [21] it was 178 nM; in [22], 126 nM; in assay [23] it was 1780 nM; in assay [24] it was 375 nM. Moreover, the potency estimated from few doses was 1980 nM in assay [25]; 116 nM in assay [26] (compound concentrations: 100 nM and 1000 nM (sheet 'Samples'), CATDS: 6.5050017907180402E-2); 1130 nM in assay [27]; 888 nM in assay [28]; 775 nM in [29]; 1380 nM in assay [30]. For the same molecule, the potency estimated from few doses was 2380 nM in assay [31]; 1040 nM in [32]; 151 nM in assay [33]; 859 nM in assay [34]; 1520 nM in assay [35]; 1630 nM in assay [36]. Moreover, the potency estimated from few doses in assay [37] was 1740 nM; in assay [38] it was 1740 nM; in assay [39], 1780 nM; in assay [40] (compound concentrations: 100 nM and 1000 nM (sheet 'Samples'), CATDS: 1.75354561240674E-2), 2210 nM.

For the molecule `COc1ccc2nc(-c3cccc(C)n3)nc(Nc3ccncc3)c2c1` [GSK204919_KCGS], the potency estimated from few doses in assay [41] is 61.3 nM; in assay [26] (setting [51]), 647 nM; in [42], 12.6 nM; in assay [43], 8.21 nM.

`Cc1cccc(-c2nc(C)cc(Nc3ccncc3)n2)n1` [GSK257997A]: the potency estimated from few doses is 431 nM in assay [41], 408 nM in assay [42], 1590 nM in assay [43] and 75.9 nM in assay [40] (setting [51]).

On to `COc1cc2ncnc(Nc3cccc(Cl)c3F)c2cc1O[C@H]1CC[C@@]2(CC1)NCCNC2=O` [BI00113608], for which the potency estimated from few doses is 1660 nM in [44]; 1700 nM in [45]; 85.3 nM in assay [46]; 1690 nM in assay [47]; 421 nM in assay [48]; 1220 nM in [49]. For the same molecule, the potency estimated from few doses in assay [50] is 534 nM.

(Values after publication PMC11062922 (Nature Chemical Biology, 2023).)
